Laboratory results from PubChem BioAssay (NCI).
The panel holds about 83,000 compounds, 20% with a hit somewhere; the sample as a whole holds those more often.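 Compound tested at a single concentration for 48 hours in 96-well plates; a percent growth value below 10 was scored as active.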 Values without a mark were called inactive. Activity calls are given as the source filed them.

Assays:
Experiment in all cases: NCI-60 one-dose screen, 48 h (100 = growth as untreated, 0 = no growth, -100 = all killed)
Settings in all cases: 10 µM unless noted
[1] = tested on: NCI-H23 lung
[2] = tested on: NCI-H226 lung
[3] = tested on: NCI-H322M lung
[4] = tested on: HOP-62 NSCLC
[5] = tested on: NCI-H460 lung
[6] = tested on: HOP-92 NSCLC
[7] = tested on: NCI-H522 lung
[8] = tested on: A549/ATCC NSCLC
[9] = tested on: 786-0 renal
[10] = tested on: COLO 205 colon

SMILES	growth [1]	growth [2]	growth [3]	growth [4]	growth [5]	growth [6]	growth [7]	growth [8]	growth [9]	growth [10]
CCOC(=O)/C=C/c1c(C)[nH]c(=O)[nH]c1=O	81.2%	98.6%	136%	93.7%	51.7%	114%	59.6%	97.2%	114%	92.6%
Cc1ccc2[nH]c(-c3ccc(S(C)(=O)=O)cc3)c(/C=N/N=C(N)N)c2c1	76.4%	76.6%	79%	58.3%	37.9%	59.9%	-7.31% (active)	46.2%	44.9%	49%
COc1ccc(C(O)c2cc3c(N)c(C(=O)Nc4cccc(Cl)c4)sc3nc2C)cc1 (stereo not given)	37.8%	29.5%	46.6%	26.6%	1.28% (active)	74%	14.6%	21.2%	31.5%	3.71% (active)
CCOC(=O)c1c(NC(=O)CSc2n[nH]c3nc4ccccc4n23)sc(CC)c1C	98.6%	86.7%	107%	108%	106%	63.6%	87%	102%	98.4%	114%
COC(=O)c1nc(-c2ccccc2)oc1S(=O)(=O)N1CCC(C(N)=O)CC1	90.4%	85.2%	93.6%	104%	102%	23.7%	0.81% (active)	98.8%	51.9%	20.6%
O=C1c2cc3c(cc2-c2c1c1ccc(Cl)cc1c(=O)n2C[C@H](O)CO)OCO3	-11.4% (active)	-77.7% (active)	-14.3% (active)	-19.8% (active)	-12.1% (active)	-11% (active)	-12.7% (active)	-18.6% (active)	-42.2% (active)	-28.1% (active)
CCOC(=O)C1=C(c2ccccc2)N=c2s/c(=C/c3ccc(Br)cc3)c(=O)n2C1c1ccc(O)cc1 (stereo not given)	95.4%	86.6%	91.9%	105%	94.1%	71.2%	87.9%	80.2%	77.4%	118%
CN(Cc1cnc2nc(N)nc(N)c2n1)c1c(Cl)cc(C(=O)NC(CCC(=O)O)C(=O)O)cc1Cl (stereo not given)	25.8%	67.5%	31.2%	23.8%	20.2%	15.4%	24.5%	15.6%	12.7%	53%
CC(=O)N(Cc1ccccc1)c1nc2ccc(O)c(CN(C)C)c2s1	96.7%	90.5%	103%	90.6%	100%	37.6%	90.2%	98.4%	97.6%	116%
O=c1oc2c(cnc3ccccc32)cc1-c1cccs1	101%	107%	104%	100%	112%	102%	104%	104%	98.8%	106%
O=C(CCCCNC(=O)c1cc(=O)c(O)co1)Nc1ccccc1	86.2%	102%	102%	118%	99.5%	59.1%	-5.93% (active)	104%	101%	67.7%
NC(CSC(c1ccccc1)(c1ccccc1)c1ccc2c(c1)OCO2)C(=O)O (stereo not given)	14.6%	75%	26.6%	55.3%	7.27% (active)	10.9%	-20.9% (active)	18.5%	51.1%	-32% (active)
COc1ccc2c(c1)c(-c1cc(-c3cn(C)c4ccc(OC)cc34)on1)cn2C	84.1%	88%	96.6%	141%	109%	59%	90.2%	109%	102%	112%
O=C1c2cccnc2C(=O)c2c1c(C(=O)OCCCN1CCCCC1)c1ccccn21	-48.5% (active)	-18.4% (active)	-18.1% (active)	-31.9% (active)	-63.3% (active)	-8.21% (active)	-80% (active)	-63.8% (active)	-62.6% (active)	-79% (active)
CCc1cccc(Sc2cc(C(=O)N3Cc4ccc(OCCN(C)C)cc4C3)ccc2O)c1	41.2%	89.3%	62.9%	71.5%	38.9%	57.1%	66.8%	43.1%	70.6%	109%
CCOC(=O)c1c(-c2ccc(Cl)cc2)c(C#N)c2c(C#N)c(N)nn2c1N	85.9%	87.4%	83.4%	74.9%	77.3%	63.1%	37.4%	51.3%	82.6%	69.8%
O=C(CCC(=O)c1nc2ncccc2[nH]1)NN1C(=O)CSC1c1ccc(Cl)cc1 (stereo not given)	91.4%	95.9%	93.5%	93.9%	102%	111%	83%	97.3%	101%	116%
O=C1/C(=C/c2ccccc2[N+](=O)[O-])COc2ccc(O)cc21	18.8%	66.4%	60.9%	29.1%	29%	40%	-40.8% (active)	54.1%	-41.3% (active)	-32.6% (active)
COc1ccc(/C=C/C(=O)c2ccc(NC(=O)CSc3nnc(-c4cc(-c5ccccc5)nc5ccccc45)n3-c3ccccc3)cc2)cc1	93.2%	102%	99.6%	97.3%	107%	84.9%	83.9%	97.9%	95.4%	110%
COc1cc2cc(Oc3ccc(NC(=O)Nc4ccccc4)cc3)c(C)nc2cc1OCCN1CCCCC1	96.5%	99.8%	114%	94.9%	33%	55.7%	106%	78.6%	68.3%	69.3%
Cc1ncc(C(=O)Nc2ccc(CN3CCN(C)CC3)c(C(F)(F)F)c2)cc1C#Cc1cnc(N)c2ccncc12	-65% (active)	-5.01% (active)	-32.5% (active)	-54.8% (active)	-65.5% (active)	-52.2% (active)	-79% (active)	-40.4% (active)	-45% (active)	-84.1% (active)
O=C(CSc1nnc2sc(Nc3cccc(Cl)c3)nn12)c1ccc(F)cc1	80.3%	95.9%	91.5%	97.7%	95.8%	74.5%	75.6%	87.1%	91.4%	92.6%
COc1ccc(C/C(C)=C(/c2ccc(OCCN3CCCCCC3)cc2)c2ccc(OC(=O)NCc3ccccc3)cc2)cc1	86.4%	101%	93.2%	91.1%	70.7%	56%	75.2%	77%	83.5%	85.7%
CC1(C)O[C@H]2OC3CCC(=O)CC3(O)[C@H]2O1 (stereo not given in full)	99.2%	102%	101%	95.8%	101%	79.8%	92.4%	95.9%	99.5%	105%
O=C1CCCc2nc3sc4c(=O)n(-c5ccccc5Cl)nnc4c3cc21	101%	89.1%	101%	94.3%	100%	94.9%	74.5%	80%	86.6%	105%
COc1ccc(-c2ccc(-c3ccc(C(=N)N)cn3)s2)cc1	98.8%	84.5%	91.9%	90%	-22.6% (active)	80%	82.4%	63.6%	99.7%	62.4%
